# Screening results: PubChem, National Center for Advancing Translational Sciences (NCATS)
# TRPML1 agonist = qHTS for Agonists of the Human Mucolipin Transient Receptor Potential 1 (TRPML1) | Mucolipin-1 (Homo sapiens), Q9GZU1 | TRPML1-expressing cells, Ca2+ dye fluorescence, FDSS | activation, % (concentration not given with the values) | actives 0.12% (n = 410,000) | AID 624414, 2012; note: 0% is about no effect
# Target sequence (Q9GZU1 whole entry, looked up): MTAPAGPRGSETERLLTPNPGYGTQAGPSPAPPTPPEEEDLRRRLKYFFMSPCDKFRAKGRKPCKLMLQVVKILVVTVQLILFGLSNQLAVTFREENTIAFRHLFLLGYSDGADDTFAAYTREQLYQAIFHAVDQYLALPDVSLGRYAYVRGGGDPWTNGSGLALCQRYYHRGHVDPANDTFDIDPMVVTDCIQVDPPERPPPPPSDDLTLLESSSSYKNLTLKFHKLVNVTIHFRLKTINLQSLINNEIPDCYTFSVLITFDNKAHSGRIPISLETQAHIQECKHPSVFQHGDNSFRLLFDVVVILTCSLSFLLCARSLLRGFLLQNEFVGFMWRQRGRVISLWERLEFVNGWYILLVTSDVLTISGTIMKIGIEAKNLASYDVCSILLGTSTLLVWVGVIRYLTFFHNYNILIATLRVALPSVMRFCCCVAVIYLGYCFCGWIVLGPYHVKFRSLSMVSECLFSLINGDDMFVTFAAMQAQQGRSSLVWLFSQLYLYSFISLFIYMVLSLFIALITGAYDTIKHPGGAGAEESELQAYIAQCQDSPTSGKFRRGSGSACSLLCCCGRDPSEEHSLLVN
#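 Agonist activity was taken from a 110 s kinetic Ca2+ dye read on the FDSS after pinning compounds onto TRPML1-DL cells. The cells were seeded at 1,500/well with Tet inducer, incubated about 16 h, then dye-loaded at room temperature.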
# PKM2 activator = qHTS Assay for Activators of Human Muscle isoform 2 Pyruvate Kinase; AID 1631, 2009; actives 0.34% (n = 260,000); purified PKM2, Kinase-Glo ATP luminescence, activation; response scale: 0% is enzyme alone, no compound; Potency, µM (series often up to 57.5 µM), without a hit: at the top dose activation, usual class: activators; active = well fitted activation curve with a large enough effect; inconclusive = small, poorly fitted or top-dose-only effect; inactive = no such curve, though single readings can be large or run the other way; note: potency is the fitted concentration of half-maximal effect; % is set by controls: 0 for no effect and ±100 for the full control effect; nearly all actives have a fitted effect of over 55% in size
#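 Purified hPK-M2 (>95% pure) converted ADP (0.1 mM final) to ATP with 0.5 mM PEP in 50 mM imidazole pH7.2, KCl, MgCl2, Tween 20, BSA; 1 h at room temperature. ATP detected by Kinase-Glo luminescence.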
# PTAP TSG101 blk = qHTS Assay for Iinhibitors of HIV-1 Budding by Blocking the Interaction of PTAP/TSG101 | Tumor susceptibility gene 101 protein (Homo sapiens), Q99816 | Fluorescence polarization, FITC-PTAP peptide / Tsg101 binding | Potency, µM (series often up to 115 µM), for inactives: at the highest dose activity change, negative = inhibition, hits mostly inhibitors | 340,000 tested, under 10 active | AID 493005, 2010; active = well fitted inhibition curve with a large enough effect in the main read-out, with a control signal flat, not every such curve was filed as active; inconclusive = small, poorly fitted or top-dose-only effect, or effect the other way, or a change in a side signal; inactive = no such curve, though single readings can be large or run the other way; note: potency is the fitted concentration of half-maximal effect; % of control where 0% means no effect
#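 Steps: Tsg101 binding domain dispensed (10 uM final), compounds pinned in DMSO, FITC-labeled PTAP-motif peptide added (50 nM final); after 20 min binding at room temperature, polarization measured.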
# TRPML1 blocker = qHTS for Inhibitors of the Human Mucolipin Transient Receptor Potential 1 (TRPML1); actives 0.02% (n = 390,000); Mucolipin-1 (Homo sapiens), Q9GZU1; AID 624415, 2012; TRPML1-inducible cells, Ca2+ dye fluorescence, FDSS; active compounds read low; inhibition of EC80 agonist-evoked calcium signal; activity change, negative = inhibition, % (test concentration not listed); in the data active = activity change below about -50%; inconclusive = between about -30% and that limit;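 note: stimulus is agonist 54-4 at its EC80 concentration; % is set by controls: 0 for no effect and ±100 for the full control effect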
#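 Tet-induced TRPML1-DL cells loaded with Ca8 no-wash calcium dye were read kinetically on FDSS. Compound addition was followed by EC80 agonist 54-4 (4 uM final); inhibition was read over 110 s.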
# BRCA1 expr up = qHTS Assay to Identify Small Molecule Activators of BRCA1 Expression. MCF7-BRCA1-FFLuc reporter, luminescence, 48 h; response scale: scaled: vehicle 0%, 10 µM genistein 100%. Potency, µM (doses to about 46.1 µM), without a hit: top-dose activation, hits mostly activators. actives 1.1% (n = 380,000). AID 624202, 2012; active = well fitted activation curve with a large enough effect; inconclusive = small, poorly fitted or top-dose-only effect; inactive = no such curve, though single readings can be large or run the other way; note: potency is the fitted concentration of half-maximal effect; nearly all actives have a fitted effect of over 80% in size
#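 Quantitative HTS in MCF7 cells stably reporting BRCA1 expression via firefly luciferase. Compound treatment lasts 48 h at 37 °C in phenol-red free MEM. Activation is expressed relative to genistein at 10 microM and DMSO.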
# IL-2 act = qHTS of IL-2 Activators; activation, % (series mostly up to about 46 µM); actives 0.065% (n = 360,000); IL-2 activation reporter assay, cell-based qHTS; stimulated with anti-CD3/CD4/CD28 beads; in transgenic mouse T cells; note: 0% is about no effect
#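 Screening format: compound pinned onto unstimulated transgenic mouse T cells, 60 min incubation, then anti-CD3/anti-CD4/anti-CD28 bead stimulation for 18 hours at 37 degrees C, followed by EGFP and DsRed detection.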
# * hit, by the source's call; ? = inconclusive; · = no result given; [ ] = remark or other dose. The list is not random: actives were taken first. Their share in the collection is about 1.3%. Cut-off read from the data, not from the text of the source, unless noted: active = activation above about 50%; inconclusive = mostly about 30% to 49%; inactive = weaker than that.
SMILES,TRPML1 agonist,PKM2 activator,PTAP TSG101 blk,TRPML1 blocker,BRCA1 expr up,IL-2 act
CC1CCC(NC(=O)c2ccc3nc[nH]c3c2)CC1 (stereo not given),1.5,-1.0%,-1.7%,-11.4,11.2µM*,1.5
Cc1ccc2c(Cl)c(C(=O)NCCc3ccccc3)sc2c1,1.8,-4.4%,-6.5%,28.2,3.16µM*,-2.5
CCC(CC)C(=O)Nc1nnc(S(=O)(=O)N(C)c2cc(C)cc(C)c2)s1,2.2,·,·,5.0,·,·
O=C(c1ccc(F)cc1)c1ccc(N2CCCCC2)cc1,4.3,·,-4.5%,-5.6,5.01µM*,-0.2
Cn1c(=O)c2[nH]c(-c3ccccc3Cl)c(O)c2n(C)c1=O,5.8,?,-3.8%,-15.5,2.3%,7.6
COC(=O)c1ccccc1NC(=O)Cn1c(=O)n(CCCC(=O)NCCc2ccc(OC)c(OC)c2)c(=O)c2ccccc21,1.9,·,·,-0.8,12.5%,·
CCc1ccc(CNC(=O)CCSCc2ccccc2F)cc1,1.8,·,·,-2.4,·,·
Cc1cc(C)c(NC(=O)CCn2c(=O)c3cccn3c3ccccc32)c(C)c1,2.8,·,·,?,·,·
CC(Sc1nc(N)c2c3c(sc2n1)CSC(C)(C)C3)C(=O)Nc1ccccc1 (stereo not given),2.1,7.08µM*,-0.1%,20.2,-72.9%,-0.5
O=C(C1CC(c2ccccc2O)=NO1)N1CCCCC1 (stereo not given),0.6,-0.5%,-6.1%,-2.7,10µM*,-2.4
N#CC(c1ccccc1)(c1ncc(C(F)(F)F)cc1Cl)N1CCOCC1 (stereo not given),0.7,4.7%,-2.6%,1.8,-22.8%,-0.2
O=C(NC(=S)Nc1ccccc1Br)c1ccco1,1.2,2.7%,-12.5%,5.2,12.6µM*,0.0
C=CCN1[C@@H](C(C)C)COCCS1(=O)=O,-0.7,·,·,·,·,·
COc1cccc(-c2ccc(=O)n(CC(=O)NCCN3CCOCC3)n2)c1,-0.5,6.2%,-3.8%,-63.1*,-7.7%,-1.7
COC(=O)C(c1ccccc1)C(C(=O)OC)c1ccccc1 (stereo not given),0.2,·,-2.4%,-5.7,12.7%,-0.9
O=C(COc1ccccc1C(=O)Nc1ccccc1)Nc1ccccc1-c1ccccc1,-0.1,·,·,·,-48.4%,·
COc1cccc(/C=N/Nc2nc3ccccc3[nH]2)c1OC,0.7,1.2%,-1.2%,21.5,7.94µM*,1.0
Cc1nc(NC(=O)c2cccnc2Cl)sc1C,0.0,·,-0.4%,-4.2,3.16µM*,-0.5
O=C(Nc1ccc(Nc2ccccc2)cc1)c1ccco1,-1.0,4.7%,-7.5%,25.6,?,0.1
CCCC(=O)Nc1cccc(OCc2cc(=O)n3cccc(C)c3n2)c1,-0.1,·,·,35.7,·,·
Cc1nc(NC(=O)c2ccccc2O)sc1C,-0.4,·,-1.3%,3.4,63.9%,-1.8
COc1cc2c3nnc(-c4ccc(F)cc4)c-3cn(Cc3ccccc3)c2cc1OC,-1.0,7.4%,?,3.1,-9.1%,199.2*
O=C(Nc1ccc(F)c(Cl)c1)Nc1nnc([C@H]2C[C@H](O)[C@@H](CO)O2)s1,-0.1,·,·,·,11.2µM*,-0.2
N#Cc1ccc(OCC(=O)N2CCN(S(=O)(=O)c3cccs3)CC2)cc1,-0.3,17.8µM*,-3.0%,-3.3,-20.6%,1.5
OC[C@H](S)CS,-0.4,·,·,·,-24.1%,·
SMILES,TRPML1 agonist,PKM2 activator,PTAP TSG101 blk,TRPML1 blocker,BRCA1 expr up,IL-2 act
N#C/C(=C\c1ccc(N2CCCCC2)o1)C(=O)Nc1cccc(Br)c1,118.8*,-6.9%,?,?,1µM*,-57.2
O=C(Nc1ccccc1)[C@@H]1[C@@H]2C(=O)N(c3ccc(F)cc3)C(=O)[C@@H]2[C@H]2C=CC=NN21,-0.2,8.91µM*,-4.1%,-2.2,-36.6%,-0.6
CC(C)(C)C(=O)Nc1nnc(CCc2ccccc2)s1,0.9,2.2%[11.5 µM],-1.8%,4.8,4.47µM*,1.1
O=C(C1CCC1)N1CCc2cc(S(=O)(=O)NCCc3ccccc3)ccc21,3.7,·,·,3.8,-2.4%,·
COc1cccc(/C=N/Nc2nc3ccccc3[nH]2)c1O,-0.5,-9.2%,4.6%,-7.5,-66.6%,-1.1
CCn1c(C(=O)Nc2ccccc2C(=O)OC)cc2sc(Cl)cc21,-0.5,·,·,-5.2,·,·
O=C(CSCc1ccccc1F)NCc1ccccc1,-0.8,-2.8%,-1.7%,-9.6,7.08µM*,0.2
O=C(COc1ccccc1)N1CCN(S(=O)(=O)c2cccs2)CC1,-0.3,7.94µM*,-6.5%,-12.1,4.6%,5.5
O=C(Nc1ccc(C(=O)O)cc1)/C(=C\C=C\c1ccccc1)NC(=O)c1ccccc1Br,-0.3,-3.2%,-2.1%,-5.4,10µM*,0.9
COc1ccccc1C(=O)Nn1cnc2ccccc2c1=O,-0.1,-2.7%,-5.4%,-4.2,10µM*,-1.0
CS(=O)(=O)N1CCN(c2ccc([N+](=O)[O-])c(NCc3cccnc3)c2)CC1,0.4,10µM*,-1.3%,-12.2,-27.8%,-2.4
CCn1nccc1C(=O)Nc1ccc(Cl)cn1,4.4,-20.4%,-1.3%,-13.2,0.0%,1.1
O=[N+]([O-])c1nn(-c2ccc3c(c2)OCCO3)n(O)c1=Nc1ccc(Cl)cc1,-0.7,1.2%,-3.8%,-5.1,-81.5%,0.3
COC(=O)C1=C(C(=O)OC)[C@@H]2N(C)c3ccc(OC)cc3[C@@]23C[C@@H](C(=O)OC)N(S(=O)(=O)c2c(C)noc2C)C3=N1,·,-3.1%[11.5 µM],·,·,·,·
COc1ccc(CCNC(=O)c2sc3cc(C)ccc3c2Cl)cc1,-0.2,-24.0%,-5.2%,-6.6,-9.4%,-0.1
COCCCNC1=C(Cl)C(=O)c2ccccc2C1=O,0.6,-7.4%,-8.1%,38.2,-42.5%,-2.5
CCOC(=O)c1c(CSC(=N)N)n(C)c2cc(Br)c(OC(C)=O)cc12,1.4,15.8µM*,-3.4%,-0.6,-45.8%,-1.2
CCc1ccc(N=c2c([N+](=O)[O-])nn(-c3ccc4c(c3)OCCO4)n2O)cc1,2.6,6.7%,-0.7%,-10.0,3.98µM*,-3.1
CC(=O)Nc1cnc(-c2cc(C)c(O)c(C)c2)cn1,-0.5,·,·,·,8.91µM*,-0.3
O/N=C(/CI)c1ccc2ccccc2c1,-0.3,·,·,·,28.7%,·
